From PMC7862700, “An all-to-all approach to the identification of sequence-specific readers for epigenetic DNA modifications on cytosine”

Key:
Test in all cases: DAPPL (digital affinity profiling via proximity ligation, sequencing); 10 mM Tris-HCl pH 7.5, 50 mM NaCl, 1 mM DTT, 4% glycerol, room temperature, 30 min; GST-TFs on glutathione beads, 16-mer random dsDNA library, 0.1% formaldehyde crosslink after washing; high values mean tight binding
FEV = target: T1, FEV (Homo sapiens, UniProt Q99581 1-238); conditions: protein: recombinant; tags: N-terminal GST; dsDNA, one strand shown
T1 sequence: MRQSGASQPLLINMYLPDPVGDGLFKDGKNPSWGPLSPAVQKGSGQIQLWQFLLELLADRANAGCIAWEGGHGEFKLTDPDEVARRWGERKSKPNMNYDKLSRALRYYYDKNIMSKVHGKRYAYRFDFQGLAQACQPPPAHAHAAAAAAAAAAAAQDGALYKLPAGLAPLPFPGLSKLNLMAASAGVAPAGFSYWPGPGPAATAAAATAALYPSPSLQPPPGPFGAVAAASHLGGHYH
How it was run: (§1)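 The binding signal reported is, for every hexamer, its read frequency for a factor over its read frequency for the tag-only sample. Reads came from pools of yeast-expressed, GST-fused human transcription factors on glutathione beads, barcoded with DNA and mixed with that sample, which were incubated with 200 nmole of a random double-stranded 16-mer DNA library in Tris/NaCl/DTT/glycerol buffer at room temperature for 30 min. After washing, the pools were crosslinked with 0.1% formaldehyde, proximity-ligated with BsaI/T4 ligase for 1 h at 37 °C, PCR-amplified and sequenced on an Illumina NextSeq500.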

ETV5 = ETV5 (Homo sapiens, UniProt P41161 1-510); conditions: protein: recombinant; tags: N-terminal GST; dsDNA, one strand shown
How it was run: as §1

HSF1 = HSF1 (Homo sapiens, UniProt Q00613 1-529); conditions: protein: recombinant; tags: N-terminal GST; chain copies: 3; dsDNA, one strand shown
How it was run: as §1

SPIC = target: T2, SPIC (Homo sapiens, UniProt Q8N5J4 1-248); conditions: protein: recombinant; tags: N-terminal GST; dsDNA, one strand shown
T2 sequence: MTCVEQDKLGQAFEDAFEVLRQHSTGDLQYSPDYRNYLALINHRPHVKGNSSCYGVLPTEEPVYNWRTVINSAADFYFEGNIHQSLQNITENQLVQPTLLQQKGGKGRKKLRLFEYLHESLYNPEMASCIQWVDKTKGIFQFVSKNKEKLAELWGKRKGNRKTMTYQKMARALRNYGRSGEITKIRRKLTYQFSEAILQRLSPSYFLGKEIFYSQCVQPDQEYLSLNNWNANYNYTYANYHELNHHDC
How it was run: as §1

ELF4 = ELF4 (Homo sapiens, UniProt Q99607 1-663); conditions: protein: recombinant; tags: N-terminal GST; dsDNA, one strand shown
How it was run: as §1

ELK4 = target: T3, ELK4 (Homo sapiens, UniProt P28324-2 1-405); conditions: protein: recombinant; tags: N-terminal GST; dsDNA, one strand shown
T3 sequence: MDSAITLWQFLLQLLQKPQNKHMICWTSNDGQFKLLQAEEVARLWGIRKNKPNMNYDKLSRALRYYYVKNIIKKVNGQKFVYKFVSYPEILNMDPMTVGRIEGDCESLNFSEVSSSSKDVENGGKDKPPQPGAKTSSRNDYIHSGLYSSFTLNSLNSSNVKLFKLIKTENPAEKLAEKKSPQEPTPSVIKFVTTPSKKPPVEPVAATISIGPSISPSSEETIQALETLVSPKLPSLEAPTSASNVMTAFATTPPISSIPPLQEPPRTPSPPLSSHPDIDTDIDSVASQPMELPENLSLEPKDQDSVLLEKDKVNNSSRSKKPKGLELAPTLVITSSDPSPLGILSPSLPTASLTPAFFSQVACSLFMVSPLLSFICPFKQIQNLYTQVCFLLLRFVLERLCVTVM
How it was run: as §1

ETV2 = target: T4, ETV2 (Homo sapiens, UniProt O00321 1-342); conditions: protein: recombinant; tags: N-terminal GST; dsDNA, one strand shown
T4 sequence: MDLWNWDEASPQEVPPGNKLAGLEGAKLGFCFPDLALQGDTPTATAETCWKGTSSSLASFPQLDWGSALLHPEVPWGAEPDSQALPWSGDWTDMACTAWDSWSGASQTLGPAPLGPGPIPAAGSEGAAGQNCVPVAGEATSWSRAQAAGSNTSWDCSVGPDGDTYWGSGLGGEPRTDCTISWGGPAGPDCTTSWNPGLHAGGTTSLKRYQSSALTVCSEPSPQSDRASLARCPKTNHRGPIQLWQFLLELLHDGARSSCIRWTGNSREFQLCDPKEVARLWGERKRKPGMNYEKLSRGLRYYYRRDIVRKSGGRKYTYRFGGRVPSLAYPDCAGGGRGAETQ
How it was run: as §1

ELF3 = target: T5, ELF3 (Homo sapiens, UniProt P78545 1-371); conditions: protein: recombinant; tags: N-terminal GST; dsDNA, one strand shown
T5 sequence: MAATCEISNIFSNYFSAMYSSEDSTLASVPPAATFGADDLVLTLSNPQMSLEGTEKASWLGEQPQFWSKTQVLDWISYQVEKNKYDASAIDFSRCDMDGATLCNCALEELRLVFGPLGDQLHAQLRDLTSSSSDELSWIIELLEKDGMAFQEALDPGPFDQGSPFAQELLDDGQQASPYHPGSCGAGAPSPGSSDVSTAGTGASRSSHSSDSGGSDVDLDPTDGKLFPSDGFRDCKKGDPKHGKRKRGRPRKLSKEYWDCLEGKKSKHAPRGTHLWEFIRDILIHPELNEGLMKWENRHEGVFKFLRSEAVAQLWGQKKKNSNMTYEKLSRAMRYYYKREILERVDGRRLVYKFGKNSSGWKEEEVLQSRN
How it was run: as §1

CRX = CRX (Homo sapiens, UniProt O43186 1-299); conditions: protein: recombinant; tags: N-terminal GST; dsDNA, one strand shown
How it was run: as §1

ETV1 = ETV1 (Homo sapiens, UniProt P50549 1-477); conditions: protein: recombinant; tags: N-terminal GST; dsDNA, one strand shown
How it was run: as §1

ERF = target: T6, ERF (Homo sapiens, UniProt P50548 1-548); conditions: protein: recombinant; tags: N-terminal GST; dsDNA, one strand shown
T6 sequence: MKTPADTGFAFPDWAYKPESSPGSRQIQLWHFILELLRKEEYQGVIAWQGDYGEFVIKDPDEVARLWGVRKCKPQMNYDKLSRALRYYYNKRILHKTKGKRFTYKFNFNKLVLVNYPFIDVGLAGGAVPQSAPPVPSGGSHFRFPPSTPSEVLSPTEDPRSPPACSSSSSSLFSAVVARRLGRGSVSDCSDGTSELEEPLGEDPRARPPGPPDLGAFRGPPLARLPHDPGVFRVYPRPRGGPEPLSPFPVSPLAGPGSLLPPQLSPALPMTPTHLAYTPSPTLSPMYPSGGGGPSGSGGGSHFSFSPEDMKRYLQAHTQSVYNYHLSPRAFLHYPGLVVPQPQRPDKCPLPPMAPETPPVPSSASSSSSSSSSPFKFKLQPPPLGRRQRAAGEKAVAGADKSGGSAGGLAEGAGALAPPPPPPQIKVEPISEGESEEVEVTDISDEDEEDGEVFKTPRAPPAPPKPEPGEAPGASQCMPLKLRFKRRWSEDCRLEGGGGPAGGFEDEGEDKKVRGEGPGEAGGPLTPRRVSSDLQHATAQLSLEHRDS
How it was run: as §1

ETV3L = target: T7, ETV3L (Homo sapiens, UniProt Q6ZN32 1-361); conditions: protein: recombinant; tags: N-terminal GST; dsDNA, one strand shown
T7 sequence: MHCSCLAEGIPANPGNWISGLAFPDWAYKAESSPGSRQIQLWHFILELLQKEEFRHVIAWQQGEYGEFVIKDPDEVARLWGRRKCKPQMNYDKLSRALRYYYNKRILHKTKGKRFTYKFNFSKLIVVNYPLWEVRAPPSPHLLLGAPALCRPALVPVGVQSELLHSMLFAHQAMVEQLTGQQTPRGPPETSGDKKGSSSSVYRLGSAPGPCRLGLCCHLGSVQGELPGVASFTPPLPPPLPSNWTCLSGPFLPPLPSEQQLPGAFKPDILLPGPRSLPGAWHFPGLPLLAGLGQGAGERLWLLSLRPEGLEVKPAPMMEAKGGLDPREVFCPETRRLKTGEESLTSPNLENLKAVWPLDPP
How it was run: as §1

ETS2 = target: T8, ETS2 (Homo sapiens, UniProt P15036 1-469); conditions: protein: recombinant; tags: N-terminal GST; dsDNA, one strand shown
T8 sequence: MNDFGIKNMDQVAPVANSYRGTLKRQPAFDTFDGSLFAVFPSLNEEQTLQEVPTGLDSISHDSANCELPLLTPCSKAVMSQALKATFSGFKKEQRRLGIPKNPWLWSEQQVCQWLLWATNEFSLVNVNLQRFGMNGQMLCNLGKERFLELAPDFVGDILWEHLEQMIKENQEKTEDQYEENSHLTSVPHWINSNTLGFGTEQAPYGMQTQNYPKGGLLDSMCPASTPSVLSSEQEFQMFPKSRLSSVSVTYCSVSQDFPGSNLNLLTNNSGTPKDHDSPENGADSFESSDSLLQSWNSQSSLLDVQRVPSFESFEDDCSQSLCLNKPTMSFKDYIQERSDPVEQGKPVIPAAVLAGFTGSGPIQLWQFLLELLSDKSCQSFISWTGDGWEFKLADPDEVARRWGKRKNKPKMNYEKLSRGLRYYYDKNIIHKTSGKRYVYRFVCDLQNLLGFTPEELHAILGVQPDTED
How it was run: as §1

SPDEF = target: T9, SPDEF (Homo sapiens, UniProt O95238 1-335); conditions: protein: recombinant; tags: N-terminal GST; dsDNA, one strand shown
T9 sequence: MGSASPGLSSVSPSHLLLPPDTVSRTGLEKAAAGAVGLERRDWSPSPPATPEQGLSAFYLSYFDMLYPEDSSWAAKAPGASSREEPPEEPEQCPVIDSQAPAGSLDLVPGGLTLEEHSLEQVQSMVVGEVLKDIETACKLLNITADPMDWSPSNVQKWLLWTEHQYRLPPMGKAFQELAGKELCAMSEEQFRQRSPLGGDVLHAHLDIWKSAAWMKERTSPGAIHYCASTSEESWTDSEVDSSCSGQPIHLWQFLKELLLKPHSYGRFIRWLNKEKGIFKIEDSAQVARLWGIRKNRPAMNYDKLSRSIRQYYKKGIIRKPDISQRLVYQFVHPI
How it was run: as §1

ETV7 = target: T10, ETV7 (Homo sapiens, UniProt Q9Y603 1-341); conditions: protein: recombinant; tags: N-terminal GST; dsDNA, one strand shown
T10 sequence: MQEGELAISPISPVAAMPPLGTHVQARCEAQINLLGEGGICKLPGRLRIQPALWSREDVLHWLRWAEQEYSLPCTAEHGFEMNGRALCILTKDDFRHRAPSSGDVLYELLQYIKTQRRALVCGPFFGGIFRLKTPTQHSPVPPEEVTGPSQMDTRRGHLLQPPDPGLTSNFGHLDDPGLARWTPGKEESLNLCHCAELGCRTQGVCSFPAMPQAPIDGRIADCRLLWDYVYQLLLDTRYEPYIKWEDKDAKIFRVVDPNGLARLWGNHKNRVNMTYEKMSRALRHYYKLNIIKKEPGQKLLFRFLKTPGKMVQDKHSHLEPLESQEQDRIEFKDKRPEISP
How it was run: as §1

ELF5 = target: T11, ELF5 (Homo sapiens, UniProt Q9UKW6-2 1-255); conditions: protein: recombinant; tags: N-terminal GST; dsDNA, one strand shown
T11 sequence: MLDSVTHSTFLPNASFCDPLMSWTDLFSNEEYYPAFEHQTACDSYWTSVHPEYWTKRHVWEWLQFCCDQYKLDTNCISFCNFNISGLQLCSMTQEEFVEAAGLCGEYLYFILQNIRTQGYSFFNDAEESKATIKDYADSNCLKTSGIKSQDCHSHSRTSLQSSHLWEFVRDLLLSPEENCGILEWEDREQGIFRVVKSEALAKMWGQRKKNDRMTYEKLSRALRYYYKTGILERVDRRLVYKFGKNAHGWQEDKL
How it was run: as §1

ETV3 = target: T12, ETV3 (Homo sapiens, UniProt P41162-2 1-143); conditions: protein: recombinant; tags: N-terminal GST; dsDNA, one strand shown
T12 sequence: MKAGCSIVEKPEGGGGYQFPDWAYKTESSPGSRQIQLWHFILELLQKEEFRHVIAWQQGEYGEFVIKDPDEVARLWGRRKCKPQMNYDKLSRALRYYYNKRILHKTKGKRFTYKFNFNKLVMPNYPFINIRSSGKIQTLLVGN
How it was run: as §1

ETV6 = ETV6 (Homo sapiens, UniProt P41212 1-452); conditions: protein: recombinant; tags: N-terminal GST; dsDNA, one strand shown
How it was run: as §1

Sequence of HSF1 (Q00613 whole entry): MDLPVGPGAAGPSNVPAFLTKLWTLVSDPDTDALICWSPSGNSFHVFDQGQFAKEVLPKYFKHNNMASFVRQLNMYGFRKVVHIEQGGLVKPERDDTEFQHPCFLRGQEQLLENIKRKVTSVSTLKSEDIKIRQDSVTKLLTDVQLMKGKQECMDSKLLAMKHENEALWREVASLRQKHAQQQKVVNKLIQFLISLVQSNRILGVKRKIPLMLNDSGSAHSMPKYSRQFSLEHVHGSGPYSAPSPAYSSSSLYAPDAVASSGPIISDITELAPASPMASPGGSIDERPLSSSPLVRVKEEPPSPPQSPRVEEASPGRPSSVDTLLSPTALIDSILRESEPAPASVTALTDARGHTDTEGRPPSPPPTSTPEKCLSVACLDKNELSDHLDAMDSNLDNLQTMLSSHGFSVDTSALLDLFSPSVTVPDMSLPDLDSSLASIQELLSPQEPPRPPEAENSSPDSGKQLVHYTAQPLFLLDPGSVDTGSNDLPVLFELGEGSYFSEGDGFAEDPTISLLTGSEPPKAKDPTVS
Sequence of ETV1 (P50549 whole entry): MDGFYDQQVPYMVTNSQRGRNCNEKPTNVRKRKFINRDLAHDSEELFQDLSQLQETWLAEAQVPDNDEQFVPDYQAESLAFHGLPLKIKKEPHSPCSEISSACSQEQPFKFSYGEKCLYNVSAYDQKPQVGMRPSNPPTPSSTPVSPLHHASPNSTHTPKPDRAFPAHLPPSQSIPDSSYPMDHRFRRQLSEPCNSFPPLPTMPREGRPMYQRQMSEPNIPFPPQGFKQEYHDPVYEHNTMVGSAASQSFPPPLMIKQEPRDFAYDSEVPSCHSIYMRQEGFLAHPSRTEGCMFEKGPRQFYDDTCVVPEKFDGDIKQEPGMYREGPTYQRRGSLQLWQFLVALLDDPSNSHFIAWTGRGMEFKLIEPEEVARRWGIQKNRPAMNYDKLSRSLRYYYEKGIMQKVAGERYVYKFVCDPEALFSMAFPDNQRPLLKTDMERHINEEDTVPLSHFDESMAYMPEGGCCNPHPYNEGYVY
Sequence of ETV5 (P41161 whole entry): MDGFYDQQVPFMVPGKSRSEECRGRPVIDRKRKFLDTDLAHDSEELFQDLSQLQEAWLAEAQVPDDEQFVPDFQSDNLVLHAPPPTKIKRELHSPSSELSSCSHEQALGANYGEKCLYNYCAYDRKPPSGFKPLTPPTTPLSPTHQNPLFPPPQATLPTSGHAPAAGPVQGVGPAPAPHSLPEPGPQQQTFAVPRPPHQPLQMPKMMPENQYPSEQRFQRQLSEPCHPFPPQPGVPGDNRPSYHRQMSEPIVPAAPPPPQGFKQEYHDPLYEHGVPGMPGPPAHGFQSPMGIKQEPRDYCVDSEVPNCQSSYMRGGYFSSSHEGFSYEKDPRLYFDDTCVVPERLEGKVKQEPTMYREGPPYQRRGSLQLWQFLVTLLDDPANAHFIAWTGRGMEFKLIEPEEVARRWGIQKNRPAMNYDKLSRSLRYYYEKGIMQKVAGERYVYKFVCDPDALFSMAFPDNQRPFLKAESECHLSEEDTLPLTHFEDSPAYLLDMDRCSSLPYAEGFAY
Sequence of ELF4 (Q99607 whole entry): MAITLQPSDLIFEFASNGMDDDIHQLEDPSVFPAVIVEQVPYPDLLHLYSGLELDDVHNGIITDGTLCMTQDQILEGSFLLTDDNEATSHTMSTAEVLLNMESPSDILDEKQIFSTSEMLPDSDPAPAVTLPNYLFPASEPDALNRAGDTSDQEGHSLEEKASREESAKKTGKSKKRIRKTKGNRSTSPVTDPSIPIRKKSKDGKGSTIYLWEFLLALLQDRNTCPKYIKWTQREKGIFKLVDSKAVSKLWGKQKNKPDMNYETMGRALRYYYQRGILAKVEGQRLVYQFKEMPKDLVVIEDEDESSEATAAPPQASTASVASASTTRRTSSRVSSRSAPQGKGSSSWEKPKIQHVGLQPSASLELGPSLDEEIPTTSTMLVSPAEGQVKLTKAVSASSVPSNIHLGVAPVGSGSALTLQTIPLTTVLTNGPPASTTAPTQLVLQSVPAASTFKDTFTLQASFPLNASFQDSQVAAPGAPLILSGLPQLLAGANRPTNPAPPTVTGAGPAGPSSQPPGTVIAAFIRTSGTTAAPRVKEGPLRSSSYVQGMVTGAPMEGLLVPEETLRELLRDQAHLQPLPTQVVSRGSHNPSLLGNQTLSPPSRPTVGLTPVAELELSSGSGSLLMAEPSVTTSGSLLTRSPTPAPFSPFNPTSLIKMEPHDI
Sequence of ETV6 (P41212 whole entry): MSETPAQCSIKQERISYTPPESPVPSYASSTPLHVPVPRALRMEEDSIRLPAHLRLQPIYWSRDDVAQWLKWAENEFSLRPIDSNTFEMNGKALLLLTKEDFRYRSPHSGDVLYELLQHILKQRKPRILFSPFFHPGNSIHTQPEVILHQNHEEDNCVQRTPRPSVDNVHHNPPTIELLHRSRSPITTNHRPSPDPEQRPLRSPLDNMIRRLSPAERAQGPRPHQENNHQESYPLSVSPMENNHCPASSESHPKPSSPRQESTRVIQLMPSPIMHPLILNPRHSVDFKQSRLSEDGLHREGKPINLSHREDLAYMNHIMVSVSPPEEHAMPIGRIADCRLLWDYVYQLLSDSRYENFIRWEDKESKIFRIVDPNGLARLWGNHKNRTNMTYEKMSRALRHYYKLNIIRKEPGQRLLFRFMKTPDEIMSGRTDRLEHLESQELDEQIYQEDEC
Sequence of CRX (O43186 whole entry): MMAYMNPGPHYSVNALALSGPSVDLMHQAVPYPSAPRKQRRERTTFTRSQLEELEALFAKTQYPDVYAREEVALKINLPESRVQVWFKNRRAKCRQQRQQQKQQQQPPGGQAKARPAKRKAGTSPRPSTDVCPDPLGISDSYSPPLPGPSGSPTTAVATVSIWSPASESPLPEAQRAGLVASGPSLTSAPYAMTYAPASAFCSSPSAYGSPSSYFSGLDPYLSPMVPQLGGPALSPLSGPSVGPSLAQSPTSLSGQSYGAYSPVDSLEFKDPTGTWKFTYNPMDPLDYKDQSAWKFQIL

Q: Which results are given for TTGCCC?
A: binding signal (FEV): 1.46 fold enrichment (6-mer frequency, TF over GST control); binding signal (ETV5): 1.32 fold enrichment (6-mer frequency, TF over GST control); binding signal (HSF1): 1.2 fold enrichment (6-mer frequency, TF over GST control); binding signal (SPIC): 1.28 fold enrichment (6-mer frequency, TF over GST control); binding signal (ELF4): 1.4 fold enrichment (6-mer frequency, TF over GST control); binding signal (ELK4): 1.42 fold enrichment (6-mer frequency, TF over GST control); binding signal (ETV2): 1.25 fold enrichment (6-mer frequency, TF over GST control); binding signal (ELF3): 1.33 fold enrichment (6-mer frequency, TF over GST control); binding signal (CRX): 1.2 fold enrichment (6-mer frequency, TF over GST control); binding signal (ETV1): 1.22 fold enrichment (6-mer frequency, TF over GST control); binding signal (ERF): 1.3 fold enrichment (6-mer frequency, TF over GST control); binding signal (ETV3L): 1.41 fold enrichment (6-mer frequency, TF over GST control); binding signal (ETS2): 1.43 fold enrichment (6-mer frequency, TF over GST control); binding signal (SPDEF): 1.38 fold enrichment (6-mer frequency, TF over GST control); binding signal (ETV7): 1.38 fold enrichment (6-mer frequency, TF over GST control); binding signal (ELF5): 1.22 fold enrichment (6-mer frequency, TF over GST control); binding signal (ETV3): 1.35 fold enrichment (6-mer frequency, TF over GST control); binding signal (ETV6): 1.23 fold enrichment (6-mer frequency, TF over GST control)
